Measured values reported in PubChem BioAssay (NCI).
The panel holds about 79,000 compounds, 15% with a hit somewhere; the sample as a whole holds those more often. Values without a mark were called inactive. Active and inactive are the calls of the source. No stated cut-off is given here; in the data, active means growth inhibition above about 70%; inactive means the rest.

Test: NCI Yeast Anticancer Drug Screen. Data for the rad14 strain (AID 159);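 further: 0% = growth of vehicle-treated control cultures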
Settings: S. cerevisiae rad14 strain growth inhibition, stronger effect = higher value
Description: Growth inhibition of yeast strains with defined genetic alterations is measured as a screen for potential anti-cancer activity. Selected strains with alterations in DNA damage repair or cell cycle control were exposed to compounds and growth inhibition was measured relative to vehicle treated controls. The strain used in this assay is rad14

Compound	growth inhibition (at 1.2 µM) [%]	growth inhibition (at 3.7 µM) [%]	growth inhibition (at 11.0 µM)	growth inhibition (at 33.0 µM)	growth inhibition (at 100.0 µM)
N#CC(C#N)=Cc1ccc(C#N)cc1	1	1	2%	6%	16%
COC(=O)C(F)C(Br)C(=O)OC (stereo not given)	5	67	93% (active)	97% (active)	96% (active)
COc1cc(O)c2c(O)c3c(c4c2c1[C@]1(C4)C(C)=CCCC1(C)C)[C@H](O)[C@@]1(O)CC(=O)C(C(N)=O)=C(O)[C@@]1(O)C3=O	-57	50	97% (active)	97% (active)	93% (active)
COC(=O)C1=C(C(=O)OC)SC2(S1)C(C(=O)OC)=C(C(=O)OC)Sc1c2ssc1=O	27	30	80% (active)	99% (active)	92% (active)
C=CC[N+]12CN3CN(CN(C3)C1)C2	-35	-34	-31%	-16%	31%
CC1CN=C(Nc2ccccc2)S1 (stereo not given)	-49	-54	-58%	-51%	-41%
C=C[C@H]1CN2CC[C@H]1C[C@@H]2[C@@H](O)c1ccnc2ccccc12	-3	-9	-2%	0%	1%
Cn1cc(NC(=O)c2cc(NC(=O)CN=C(N)N)cn2C)cc1C(=O)NCCC(=N)N	18	-2	35%	97% (active)	98% (active)
